Measured values from PubChem BioAssay (NCI).
The panel holds about 83,000 compounds, 20% with a hit somewhere; the sample as a whole holds those more often.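 The endpoint reported here, percent growth, reads 100 for growth as untreated, 0 for no net growth and -100 for all cells dead.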 Values without a mark were called inactive. Calls of active or inactive are those of the source. The calls were made as follows: active = growth percent below 10; inactive = the rest.

Key:
Assay in all cases: NCI-60 one-dose screen, 48 h (100 = growth as untreated, 0 = no growth, -100 = all killed)
Conditions in all cases: 10 µM unless noted
[1] = tested on: SK-MEL-2 melanoma
[2] = tested on: EKVX NSCLC
[3] = tested on: SN12C renal
[4] = tested on: UO-31 renal
[5] = tested on: TK-10 renal
[6] = tested on: ACHN renal
[7] = tested on: CAKI-1 renal
[8] = tested on: A498 renal
[9] = tested on: CCRF-CEM leukemia

| Structure (SMILES) | growth [1] | growth [2] | growth [3] | growth [4] | growth [5] | growth [6] | growth [7] | growth [8] | growth [9] |
| --- | --- | --- | --- | --- | --- | --- | --- | --- | --- |
| O=S(=O)(Nc1ccsc1-c1nc(-c2ccccc2)no1)c1cc(Cl)cc(Cl)c1 | 105% | 95.6% | 91.3% | 83.2% | 102% | 98.2% | 86.9% | 91.1% | 101% |
| COC(=O)c1ccc2oc(NC(=O)c3ccc(N4CCOCC4)c([N+](=O)[O-])c3)nc2c1 | 99.5% | 96.6% | 87.3% | 75.4% | 115% | 94.1% | 85.9% | 98.5% | 90.3% |
| C=C(C)[C@@H]1CC[C@]2(CN)CC[C@]3(C)[C@H](CC[C@@H]4[C@@]5(C)CCC(N)[C@@](C)(CO)[C@@H]5CC[C@]43C)[C@@H]12 (some centres not stated) | -86.4% (active) | 21.3% | -69.3% (active) | 65.8% | -86.3% (active) | -77.7% (active) | -15.7% (active) | 81.4% | -44.8% (active) |
| C=C1c2c(C)nn(-c3ccc(NC(C)=O)cc3)c2N(C)C23CC1C1(C)c4c(C)nn(-c5ccc(NC(C)=O)cc5)c4N(C)C(C)(CC12)C3 (configuration not stated) | 36.6% | 24.9% | 45.6% | 24.2% | 37.3% | 19.4% | 32.8% | 60.3% | 8.28% (active) |
| C[C@@H](C[C@H](CCOCc1cccnc1)c1ccccc1)c1cc2ccccc2o1 | 89.7% | 94.2% | 95.1% | 75.9% | 95.3% | 93.1% | 77.6% | 101% | 94.1% |
| CCCn1nc(-c2ccccc2)c2c(-c3ccccc3)onc2c1=O | 57.8% | 78.9% | 82.1% | 68.8% | 106% | 94.1% | 85.9% | 68.9% | 68.7% |
| O=C(Nc1ccccc1)c1sc(-c2cccc(C(F)(F)F)c2)cc1O | 33.4% | 81.5% | 83.7% | 77.6% | 96.5% | 79.5% | 74.6% | 51.2% | 87.4% |
| O=C1/C(=C/c2ccccc2[N+](=O)[O-])COc2ccc(O)c(O)c21 | 3.35% (active) | 7.9% (active) | -29.1% (active) | -67.8% (active) | 3.34% (active) | 3.22% (active) | 6.79% (active) | 77.4% | -2.4% (active) |
| CCCc1nc2ccccn2c1Nc1ccc(C(=O)NO)cc1 | 92.1% | 100% | 86.5% | 83.3% | 94.7% | 91.8% | 88.8% | 87.3% | 74.2% |
| Cc1cc(Cl)nc(N(CCCNc2ccnc3cc(Cl)ccc23)Cc2ccccn2)n1 | 64.2% | 64.7% | 52.6% | 27.2% | 66.1% | 54.2% | 48.5% | 30.4% | 36.1% |
| C=C1c2c(C)nn(-c3ccc(N)cc3)c2N(C)C23CC1C1(C)c4c(C)nn(-c5ccc(N)cc5)c4N(C)C(C)(CC12)C3 (configuration not stated) | 79.2% | 52.3% | 89.5% | 51% | 76.2% | 58.9% | 76.6% | 89.4% | 47.8% |
| CCO/C=N/C1=C(C#N)C(c2ccc(OC)cc2)c2c(c3ccccc3n(C)c2=O)O1 (configuration not stated) | 108% | 101% | 98.9% | 72.8% | 112% | 100% | 89.6% | 111% | 100% |
| COc1ccc(-c2nc3ccccn3c2/C=C/C(=O)c2cc(OC)c(OC)c(OC)c2)cc1 | 52.6% | 90.4% | 54.8% | 42.9% | 73.6% | 43.1% | 59.1% | 55% | 41.7% |
| C=C1c2c(C)nn(-c3ccc(O)cc3)c2N(C)C23C[C@@H]1C1(C)c4c(C)nn(-c5ccc(O)cc5)c4N(C)C(C)(C[C@H]12)C3 (some centres not stated) | 44.3% | 26.1% | 30% | 22.4% | 57.3% | 24.6% | 27.2% | 34.8% | 4.13% (active) |
| CCN(CC)N=Nc1nn(C(=O)Nc2ccc(Cc3ccccc3)cc2)c2ccc(Cl)cc12 | 72.9% | 47.5% | 83.1% | 65.6% | 83.5% | 28.1% | 65.9% | 87.9% | 62.5% |
| Clc1cnc(Nc2ccc(OCCN3CCCC3)cc2)nc1NCc1ccco1 | -10.3% (active) | 25.2% | 5.92% (active) | -3.47% (active) | 9.62% (active) | -10.2% (active) | 10% | 17.6% | 7.04% (active) |
| Cc1c(C(=O)O[C@H]2[C@@H]3[C@H](C)CC[C@H]3[C@]3(C)O[C@@]2(C2CCCCC2)C[C@H]3OC(=O)CO)ccc2ccccc12 | 40.3% | 41.8% | -1.88% (active) | -11.7% (active) | 59.8% | -36.4% (active) | 0.73% (active) | -76.6% (active) | -4.66% (active) |
| COc1ccc(/C=C(\C#N)n2nnc3cc(F)c(F)cc32)c(OC)c1OC | 79% | 72.8% | 67% | 52.4% | 126% | 66.2% | 87.7% | 91% | 23.4% |
| Cn1c(NCCc2ccc(O)c(O)c2)nc2c1c(=O)n(Cc1ccc(Cl)cc1)c(=O)n2C | 95% | 84.8% | 82.7% | 29.8% | 69.9% | 39.5% | 38.7% | 86.2% | 12.8% |
| COc1ccc(/C=C2\COc3ccc(O)cc3C2=O)c(OC)c1 | 55.9% | 70.5% | 52.7% | 74.9% | 91.9% | 85.2% | 59.3% | 92.4% | 4.96% (active) |
| CC(=O)Nc1cccc(C2=CC(c3ccc(C)cc3)n3ncnc3N2)c1 (configuration not stated) | 103% | 102% | 101% | 79.7% | 110% | 96.7% | 106% | 93.9% | 110% |
| Cc1cccc(-c2cc(O)c(C(=O)N3CCOCC3)s2)c1 | 28.5% | 58.6% | 49.1% | 58.3% | 61.7% | 60.6% | 47.5% | 26.7% | 35.5% |
| COc1ccc(Oc2nc(Nc3ccc(N4CCOCC4)nc3)ncc2NC(=O)c2cc(OC)cc(OC)c2)cc1 | 47.6% | 89.3% | 93.7% | 56.3% | 83.4% | 75.1% | 67.3% | 53.7% | 64.2% |
| CC(C)OC(=O)NNC(=O)c1ccncc1 | 84.4% | 106% | 100% | 77.8% | 103% | 96% | 94.4% | 119% | 132% |
| CC(C)c1ccc(C(=O)OC(=O)c2ccc(C(C)C)cc2)cc1 | 92.4% | 99.7% | 98.7% | 83.9% | 98.2% | 96% | 67.7% | 92.1% | 66.8% |
| COC(=O)c1ccc(CSc2nnc(-c3ccncc3)o2)cc1 | 102% | 101% | 96.2% | 79.7% | 116% | 100% | 90.3% | 120% | 99.3% |
| Cc1ccc(NC(=O)C(Cl)Cl)cc1 | 83.6% | 109% | 98.9% | 83% | 94.3% | 100% | 103% | 80.9% | 100% |
| COc1ccc(-n2ncn(CCCCCCn3cnn(-c4ccc(OC)cc4)c3=O)c2=O)cc1 | 89.5% | 85.8% | 90.6% | 72.5% | 118% | 87.5% | 87.4% | 101% | 87.8% |
